Data on 15 molecules can be found in ChEMBL document CHEMBL4513146, “CO-ADD screening of Karazin Kharkiv National University (Ukraine) compounds”.

Entries with a potency or affinity are not part of this list.

The test system of this experiment is Klebsiella pneumoniae. The following applies: Concentration 32 ug.mL-1;; ASSAY_TEST Inhibition of Bacterial Growth; detection method Absorption (OD600); MEDIA CAMHB; plate type 384well; NBS; CORNING #3640; time 18 hr.
In general, Inhibition refers to the percentage by which the read-out fell short of the control. Low values mean a response near the control, high ones a response far below the control. `O=C(Cn1nc2c(SCc3ccc(Cl)cc3)nccn2c1=O)Nc1ccccc1F` registered an Inhibition of 4.91%. Turning to `O=C(Cn1nc2c3cc(-c4ccc(F)cc4)nn3ccn2c1=O)NCc1ccccc1Cl`, the Inhibition turned out to be 7.72%.

In turn, `COc1ccc(OC)c(NC(=O)Cn2nc3ccc(-c4ccc(Cl)cc4)nn3c2=O)c1` gave an Inhibition of 15.39%. The result for `COc1ccc(-c2cc3c4nnc(SCC(=O)Nc5ccccc5Cl)n4ccn3n2)cc1` reads 1.23%. The result for `COc1ccc(-c2cc3c4nnc(SCC(=O)Nc5ccc(OC)c(Cl)c5)n4ccn3n2)cc1` reads 6.25%. `COc1cccc(Oc2nccn3c(=O)n(CC(=O)Nc4cccc(Br)c4)nc23)c1` displayed an Inhibition of 6.87%.

Turning to `O=C(Cn1nc2nc(Nc3ccc(F)cc3)ccn2c1=O)NCc1ccc(F)cc1Cl`, the Inhibition turned out to be 11.65%. `Cc1ccc(-c2ccc3nn(Cc4cccc(Cl)c4)c(=O)n3n2)cc1C`: the Inhibition turned out to be 12.21%. The result for `Cc1ccc(NC(=O)Cn2nc3ccc(SC(C)(C)C)nn3c2=O)cc1C` reads 8.45%; that for `Cn1c(=O)c2sccc2n2c(=O)n(Cc3cccc(Br)c3)nc12`, 5.37%; that for `CCc1cccc(C)c1NC(=O)Cn1nc2ccc(SCc3ccc(Cl)cc3)nn2c1=O`, 2.49%. With `Cn1c(=O)c2ccc(C(=O)NC3CCCCC3)cc2n2c(=O)n(CC#N)nc12`, the Inhibition is reported as 3.72%. In the case of `O=C(CSc1nc2ccccc2n2c(-c3ccccc3)nnc12)Nc1ccc(Br)cc1` it was 12.64%. In the case of `Cc1cccc(C)c1NC(=O)Cn1nc2c(N3CCSCC3)nc3ccccc3n2c1=O` it was 7.3%; in that of `COc1ccc(Cn2nc3ccc(-c4ccc(Cl)cc4)nn3c2=O)cc1F`, 16.23%.
